From PubChem BioAssay (Tox21)
Where “and” joins values, the source holds several entries; their conditions need not be identical. Identical values can stand only once. Inconclusive results are not listed. Values without a mark were called inactive. Calls of active or inactive are those of the source. Calls come from the whole dose curve; as a rule, active = well fitted cell-killing curve with a large enough effect in the repeat runs; inconclusive = weak or mixed curves; inactive = no such curve, though single readings can be large or run the other way.

Test: qHTS assay for identifying genotoxic compounds that show differential cytotoxicity against isogenic chicken DT40 cell lines with known DNA damage response pathways - Rad54/Ku70 mutant cell line (AID 743015); note: nearly all actives have a fitted effect of over 60% in size
Details: DT40 Rad54/Ku70 mutant viability, CellTiter-Glo, 40 h; series mostly up to 66.8 µM; activity change, negative = cytotoxicity: at the top concentration
Source text: National Center for Advancing Translational Sciences [NCATS]
NIH Chemical Genomics Center [NCGC]
U.S. Environmental Protection Agency [EPA]
National Institutes of Environmental Health Sciences [NIEHS]
National Toxicology Program [NTP]
U.S. Food and Drug Administration [FDA]
DNA repair pathways play a critical role in cellular homeostasis by repairing DNA damage induced by endogenous processes and xenobiotics. Isogenic chicken DT40 cell lines deficient in different DNA repair pathways can be used to identify genotoxic compounds and aid in characterizing the nature of the DNA damage induced. Two DNA repair-deficient cell lines with disrupted genes, Rad54/Ku70 or Rev3, were used to screen the Tox21 10K compound library. Possible genotoxicity was based on the presence of a significant increase in cytotoxicity in one or more of the DNA repair-deficient cell lines compared to that observed in the parental DNA repair-proficient cell line. CellTiter Glo viability assay (Promega, Madison, WI) was used to measure cell viability in these cells after compound treatment. This assay includes the data from the Rad54/Ku70 mutant cell line.
Tox21 Assay Protocol Summary:
300 DT40 mutant cells in 5 uL/well were dispensed into white, solid-bottom 1536-well plates using a Multidrop Combi (ThermoFisher Scientific, Waltham, MA) dispenser. After the assay plates were incubated at 37 C/5% CO2 for approximately 0.5 hour, 23 nL of compounds dissolved in DMSO, positive controls or DMSO only was transferred into the assay plate by a pintool work station (Kalypsys, San Diego, CA). The assay plates were incubated at 37 C/5% CO2 for 40 hours. After 5 uL per well of CellTiter-Glo reagent was added into each well of the assay plates, the plates were incubated for 30 min at room temperature and the luminescence intensity of the plates was measured using a ViewLux (PerkinElmer, Shelton, CT) plate reader.
% is set by controls: 0 for no effect and ±100 for the full control effect; potency is the fitted concentration of half-maximal effect.

Point of comparison: `CCCCN(CCC(=O)OCC)C(C)=O`, “activity change, negative = cytotoxicity” value 10.7%. Against it:
- C=COC(=O)C(C)(CC)CCC(C)C (stereo not given) — lower, 5.28%
- CC(C)(C#N)Nc1nc(Cl)nc(NC2CC2)n1 — lower, -11.2%
- C[N+](C)(C)CCCCCCCCCC[N+](C)(C)C — lower, 4.27%
- Cc1ccccc1N=C(N)N=C(N)N — higher, 24.1%
- CC(=O)C1CCCCC1=O (stereo not given) — lower, 2.72%
- O=C(O)CNC(=O)c1ccc(CO)o1 — lower, 5.82%
- O=S(=O)(O)c1cccc2ccccc12 — lower, -14%
- CO/N=C(\C(=O)N[C@@H]1C(=O)N2C(C(=O)O)=C(CSc3nc(=O)c(O)nn3C)CS[C@H]12)c1csc(N)n1 — lower, -0.465%
- CCC(C)(CCCC(C)C)OC(C)=O (stereo not given) — lower, 7.53%
- CC(C)(C)C(=O)Oc1ccc(S(=O)(=O)Nc2ccccc2C(=O)NCC(=O)O)cc1 — lower, 6.18%
- COC(=O)Nc1ccc(Cl)c(Cl)c1 — higher, 12.8%
- CC1=CCC(O)(C(C)C)CC1 (stereo not given) — lower, 7.47%
- CC(C)NNC(=O)c1ccncc1 — higher, 14.6%
- CC(=O)N1C[C@H](O)C[C@H]1C(=O)O — lower, 5.47%
- CCCCCCCC1CCCC1=O (stereo not given) — lower, 9.17%
- [Ca+2] — lower, 1.84%
- CC(C)C(=O)OC(=O)C(C)C — lower, 2.06%
- NC(CCC(=O)O)C(=O)O (stereo not given) — lower, 10.4%
- O=C(CO)[C@@H](O)[C@H](O)[C@@H](O)CO — lower, 1.21%
- O=S(=O)(O)c1cc(O)c(O)c(S(=O)(=O)O)c1 — higher, 17.8%
- CC(C)(C)C(=O)c1ccccc1 — lower, -6.64%
- O=CN(CCO)CCO — lower, -3.54%
- CCCCCCCCCCCCSC — lower, -7.43%
- CCN[C@@H]1C[C@H](N)[C@@H](OC2OC(CN)=CCC2N)[C@H](O)[C@H]1O[C@H]1OC[C@](C)(O)[C@H](NC)[C@H]1O (stereo not given in full) — higher, 14.7%

With `NC(=O)N1c2ccccc2CC(=O)c2ccccc21` the Potency was 5.96 µM (active).
In the case of `CC[C@H]1OC(=O)[C@H](C)[C@@H](O[C@H]2C[C@@](C)(OC)[C@@H](O)[C@H](C)O2)[C@H](C)[C@@H](O[C@@H]2O[C@H](C)C[C@H](N(C)C)[C@H]2O)[C@](C)(OC)C[C@@H](C)C(=O)[C@H](C)[C@@H](O)[C@]1(C)O`, the Potency is reported as “inactive”.
For `Cc1nc2ccc(CN(C)c3ccc(C(=O)N[C@@H](CCC(=O)O)C(=O)O)s3)cc2c(=O)[nH]1`, the Potency was 2.1 nM (active) and 4.2 nM (active).
In the case of `C[N+]1(CC2COC(c3ccccc3)(c3ccccc3)O2)CCCCC1` (stereo not given), the Potency is reported as 26.6 µM (active).
With `CN(C)[C@@H]1C(=O)C(C(=O)NCN2CCCC2)=C(O)[C@@]2(O)C(=O)C3=C(O)c4c(O)cccc4[C@@](C)(O)C3C[C@@H]12` (stereo not given in full) the Potency was “inactive”.
For `C[C@@H]1C[C@H]2[C@@H]3C[C@H](F)C4=CC(=O)C(Cl)=C[C@]4(C)[C@@]3(F)[C@@H](O)C[C@]2(C)[C@@]1(O)C(=O)CO`, the Potency was 29.8 µM (active).

Point of comparison: `Cc1ccc(C(=O)c2ccc(CC(=O)O)n2C)cc1`, “activity change, negative = cytotoxicity” value 0.658% [at 30.7 µM]. Against it:
- C[C@@H]1CCC[C@H](C)N1 — higher, 1.15% [at 30.7 µM]
- CCCc1ncc(C[n+]2ccccc2C)c(N)n1 — higher, 0.732% [at 30.7 µM]
- C[N+]1(C)CCCC(OC(=O)C(O)(c2ccccc2)c2ccccc2)C1 (stereo not given) — lower, -9.52% [at 30.7 µM]

Point of comparison: `CCN1C=CN(C)C1C` (stereo not given), “activity change, negative = cytotoxicity” value 3.13% [at 95.1 µM]. Against it:
- CCCn1cc[n+](C)c1C — higher, 5.32% [at 95.1 µM]
- CCN(C=O)CC — higher, 7.05% [at 95.1 µM]
- CC(C)(N)C#N — lower, 1.87% [at 95.1 µM]
- CC(=O)c1cnccn1 — higher, 7.38% [at 95.1 µM]
